# Measurements: ChEMBL document CHEMBL3988442, “University of Dundee, Small-Polar-MMV Screening Library” (2021)
# Screen size: about 85,000 compounds; about 440 (0.52%) showed an effect of 50% or more. Only a selection was taken, and strong results are over-represented in it overall.
# Assay: In vitro enzyme assay to detect hydrolysis of chlorophenol red-beta-D-[…] directly proportional to the number of Toxoplasma stably expressing beta-galactosidase
# Assay type: functional, organism-based, Toxoplasma gondii
# Design: scale not given: in the data most compounds retested in dose-response had high values
SMILES,Percent Effect (10 µM),Percent Effect (50 µM)
Cc1nn(C)c2c(=O)n(Cc3ccc(F)cc3)nnc12,62.42%,–
CC1(C)CN(c2ccnc3ccccc23)CC[S+]1[O-] (stereo unspecified),–,6.751%
Clc1cccc(-c2cccc(N3CCC(NC4CCOCC4)CC3)c2)c1,94.46%,–
CCC(OC)c1n[nH]c(=O)n1Cc1cccc(OC)c1 (stereo unspecified),–,-6.855%
COc1ccc(CC(C)(C#N)NC(C)=O)cc1OC (stereo unspecified),–,14.61%
CCCC(=O)N(C)Cc1cccc(OC(C)C)c1,0.05359%,–
Cc1oc(-c2ccoc2)nc1CN1CCC[C@H]1CO,75.83%,–
CCn1nc(C)c(C(C)NC(=O)c2cccc(NCC(=O)O)c2)c1C (stereo unspecified),-6.268%,–
Cc1ccc(-c2cc(CNc3ncnc4c3CCNCC4)no2)cc1,59.71%,–
CSc1ccccc1NCC(=O)NC1CC1,–,51.75%
Cc1[nH]c2ccccc2c1-c1ccnc(NCCN2CCOCC2)n1,-5.812%,–
CCOc1ccccc1Nc1nc2c(C)nn(C)c2c(=O)n1C,17.23%,–
NC(=O)CCSc1nnc(N2CCCC2)n1C1CC1,–,10.69%
Cc1ccc(CNC(=O)N2Cc3ccccc3C2)cn1,–,-21.35%
CNc1cc(-c2cccc(OC)c2OC)nc(N)n1,–,50.78%
O=C(NC1CCCC1)c1cnccn1,–,54.91%
COc1cccc2c1OCC(CNS(C)(=O)=O)C2 (stereo unspecified),–,14.05%
CCn1cc(CN(C)S(=O)(=O)c2ccc(C)c(C)c2)cn1,6.128%,–
CC(N)(CO)c1ccc(Br)cc1 (stereo unspecified),–,5.046%
CN(C)C(=O)C1(N)CCCC1,–,3.679%
COCC(=O)NCCc1cc(Cl)c2c(c1)OCCO2,–,-0.1362%
Cc1ccc(CN2Cc3nnn(C)c3C(COCc3ccccn3)C2)s1.O=C(O)C(F)(F)F.O=C(O)C(F)(F)F (stereo unspecified),13.37%,–
CC(C)c1ccn(C)n1,–,1.261%
CC(=O)Cc1ccn(C(C)C)n1,–,-14.04%
Cc1nn(C)c2c(N3CCN(C(=O)c4ccccc4)CC3)ncnc12,-3.825%,–

SMILES,Percent Effect (10 µM),Percent Effect (50 µM)
COc1ccc(C)cc1CNC(=O)C1=NN(c2ccccc2)C(=O)CN1,14.43%,–
O=S(=O)(c1ccc2c(c1)CCCN2)N1CCCC1,–,5.041%
Cc1ccc(C(=O)NCCCN2CCCC2)cc1,–,3.9%
O=C(c1ccc(-c2ccc(O)nc2)s1)N1CCSCC1,61.48%,–
CCCNC(=O)N1CCN(CCC)CC1,–,-47.68%
CCN1C[C@H]2CCN(C(=O)NC3CCCC3)CC[C@H]2S1(=O)=O,-4.304%,–
CC1CCN(C(=O)Cn2cncc(Br)c2=O)CC1,–,8.773%
COCCc1noc(C2CNC2)n1,–,-4.923%
C=C(C)C(C)(C)C(=O)N[C@@H]1COCC[C@H]1O,–,16.24%
CNCC(=O)Nc1cc(Cl)ccc1OC,–,-3.261%
Cn1ncc(C(=O)N2CCN(CCS(C)(=O)=O)CC2)c1Cl,67.81%,–
Cc1nc(C2(O)CCCNCC2)sc1CCOc1ccccc1.Cl (stereo unspecified),-8.75%,–
CCC(=O)N(c1ccc(Cl)cc1)C1C=CS(=O)(=O)C1 (stereo unspecified),–,-0.8656%
CN(C)S(=O)(=O)N1CC(=O)NCC1(C)C,–,14.19%
Cc1n[nH]cc1CNCc1nccs1,–,-5.718%
CNc1nc(C(=O)N[C@@H]2CC[C@@H](N)C2)cs1,–,18.65%
Cc1ccc(CN(CCCn2ccnc2)Cc2c[nH]cn2)s1.O=C(O)CC(O)(CC(=O)O)C(=O)O,27.23%,–
COCC1CCN(Cc2ccc(NC(C)=O)cc2)C1 (stereo unspecified),–,-11.02%
NC(=O)CC1CCCCN1c1ccc(C(F)(F)F)cn1 (stereo unspecified),–,-10.18%
CCC(OCCO)c1ccccc1 (stereo unspecified),–,-3.537%
CCN(CC)S(=O)(=O)c1cc2c3c(c1)c(C)cc(=O)n3CC2,-2.001%,–
CCN(CC(=O)NC)C(=O)C(C)SC (stereo unspecified),–,23.69%
O=C(Nc1ccc(-n2nccn2)cc1)N1CCC(O)C1 (stereo unspecified),–,-2.451%
CSc1ccc(CN(CCO)Cc2nccn2C)cc1,19.56%,–
Cc1ccc(NC(=O)CCCNC(=O)C2CC2)cc1,–,98.6%

SMILES,Percent Effect (10 µM),Percent Effect (50 µM)
COc1ccccc1C(=O)N1CCN(C2CC2)C(=O)C1,–,-3.275%
O=C(CN1CCOCC1)N1CCCC(c2nnc[nH]2)C1 (stereo unspecified),–,-8.944%
CC1(C)CNC(=O)c2nc(CCN3CCCC3)[nH]c2C1,–,-0.3782%
CCNC(=O)C(C)N (stereo unspecified),–,-4.292%
CC(N)c1nnc2ccccn12 (stereo unspecified),–,17.22%
CCCC(=O)NCCCNC(=O)c1ccc(C)nc1,–,-3.506%
CCN(CC)c1nc(Nc2cccc(C(=O)O)c2)nc2ccccc12,-21.05%,–
Cn1cc(CN2CCn3cc(Cn4cccn4)nc3C2)cn1.O=C(O)C(F)(F)F,96.45%,–
CNC(=O)CN(C)C(=O)CCc1ccc(Br)cc1F,–,0.9597%
O=C(N[C@@H]1CNC[C@H]1CO)C1CCC1,–,-0.2309%
Cl.c1csc(-c2noc(C3CNC3)n2)c1,42.66%,–
COc1cccc2ccc(CN3CC[C@@H](O)C3)nc12,–,11.26%
CC(NC(=O)NCCCN1CCCC1=O)c1nncn1C (stereo unspecified),85.8%,–
Cc1cc(C(=O)N2CCN(c3nc4c(C)cccc4s3)CC2)no1,11.62%,–
CC(CNC(=O)c1cncc(Br)c1)N1CCCC1 (stereo unspecified),–,12.86%
NCCN1CCc2c(Cl)cccc2C1=O,–,17.2%
Cc1ccc(CNC(=O)c2cc(NC(=O)C3CC3)n(C)n2)o1,2.088%,–
CCc1nnsc1C(=O)N1CCc2sccc2C1,–,-20.28%
CCc1nc(NCCCOC)c2c(n1)c(C)nn2C,6.336%,–
CC(C)C(O)CCNS(=O)(=O)c1ccccc1 (stereo unspecified),–,62.33%
Nc1ccn(-c2ccc(C(F)(F)F)cn2)n1,–,9.315%
Cc1cc(C)cc(NC(=O)CN2CCC(O)CC2)c1,–,5.146%
CN(C)c1cc(C2CCCN(C(=O)Cn3cc(Cl)cn3)C2)ccn1 (stereo unspecified),0.9748%,–
NCC1Cc2cc(Oc3cc(F)c(CN4CCCC4)c(F)c3)ccc2O1 (stereo unspecified),54.73%,–
CCC(Nc1cccc(OCC(F)(F)F)c1)C(N)=O (stereo unspecified),–,-6.008%

SMILES,Percent Effect (10 µM),Percent Effect (50 µM)
Cc1ccc2c(c1)C(=O)CCCS2(=O)=O,–,-6.954%
CC(C)CCC(=O)N1CCNCC1,–,-1.153%
Fc1ccc(CN2CCCC2Cn2cncn2)c2ncccc12 (stereo unspecified),-4.806%,–
Cc1noc(C)c1C(=O)NC1CCN(CC2CC2)CC1,–,-0.3877%
CCS(=O)(=O)CCN(C)C(=O)Nc1cc(F)cc(Cl)c1,–,0.02752%
COCc1nnc(-c2ccc3c(c2)OCO3)o1,–,23.78%
CC(C)[C@@H]1CN(C(=O)c2ccc(O)cn2)C[C@H]1N(C)C,–,-13.98%
CN(C)c1nc(N)nc(CN2CCCC2c2cccs2)n1 (stereo unspecified),12.16%,–
CC(CO)N(C)C(=O)c1cccc2cc[nH]c12 (stereo unspecified),–,3.789%
O=C(NCCCN1CCCC1=O)c1ccc(-n2ccc3ccccc32)s1,17.83%,–
Cc1nc(-n2nc(C3CC3)cc2NC(=O)C(C)C)[nH]c(=O)c1C,79.17%,–
COCc1nn(Cc2ccccc2Cl)c(=O)o1,–,10.13%
CC(=O)NCC(=O)N1CCN(c2ccncc2Cl)CC1,–,-5.39%
O=C(NCc1cccnc1)c1cn2cccnc2n1,–,-2.314%
CC(C)CCC(=O)N1CCN(c2ncnc3nc(N)ccc23)CC1,1.58%,–
CC1(C)CCN(C(=O)Nc2ccsc2)CCS1(=O)=O,–,14.26%
Cc1csc(N2CCN(C(=O)c3ccc(C)s3)CC2)n1,-15.38%,–
CC(=O)Nc1ncc(S(=O)(=O)Nc2ccccc2)s1,62.69%,–
Cn1nccc1CCC(=O)NCCN1CCCC1,–,10.39%
COc1c(C(=O)NCc2cccnc2)nnn1Cc1ccccc1,61.62%,–
CCCn1ncc(-c2ccnc(N[C@@H]3C[C@@H]4CC[C@H]3C4)n2)c1C,55.29%,–
Cc1ccc([C@]2(O)CC[C@H]3CN(Cc4cccc(F)c4F)C[C@H]32)nc1.O=C(O)CC(O)(CC(=O)O)C(=O)O,-4.995%,–
CCNCCCNCc1ccc2c(c1)n(C)c(=O)n2C,–,0.7261%
CCCc1nc(C(=O)NCCc2cccnc2)cs1,–,-0.1814%
OCCN(CCO)Cc1ccc(Br)c2cccnc12,9.5%,–

SMILES,Percent Effect (10 µM),Percent Effect (50 µM)
CC(C)CCC(=O)N1CCC(C)(CO)C1 (stereo unspecified),–,58.28%
CCOc1ncccc1C(=O)N1CCC(COC)C1 (stereo unspecified),–,-5.58%
Cc1ccc([C@]2(O)CC[C@H]3CN(Cc4ccc(Cl)cc4Cl)C[C@H]32)nc1,8.934%,–
CC(O)CN1CCN(C(=O)CN(C)C2CC2)CC1 (stereo unspecified),–,3.925%
CCCNC(=O)c1ccc(CN2CCCC2)cc1,–,0.8478%
CC(C)Cn1cc(NC(=O)N2CCC(O)C2)cn1 (stereo unspecified),–,99.23%
CCOC(=O)C1(Cc2ccccc2-c2ccccc2OC)CCNCC1.Cl,44.64%,–
Cc1cccc(Cn2cc(Br)c(NS(C)(=O)=O)n2)c1,46.94%,–
OC1CN(Cc2ccc(OCc3ccccn3)cc2)C1,–,-10.4%
c1ccc(COCc2nc(C3CCCNC3)no2)cc1 (stereo unspecified),–,-2.705%
CN(Cc1ccccc1)C1(C(=O)NC(C)(C)CO)Cc2ccccc2C1,-3.718%,–
N#CCc1ccc(CO)cc1,–,-0.5268%
CCC(=O)c1cccc(OC)n1,–,98.31%
c1ccc(OCC2CC3(CCN(Cc4ccncc4)CC3)CO2)nc1 (stereo unspecified),-2.51%,–
O=C(c1cnsn1)N1CC=C(c2ccccc2)CC1,–,3.694%
Cc1nc2c(c(NCc3ccc(N)nc3)n1)CCCC2,–,50.4%
CCCN(C)C(CO)c1ccc(OC)cc1 (stereo unspecified),–,-2.385%
Cc1cs/c(=N/C(=O)c2csc(NCC(C)C)n2)[nH]1,19.16%,–
CSCC(=O)NC(C1CCNCC1)[C@H]1C[C@@H](O)C1 (stereo partly specified),–,54.38%
c1cnc(-c2nn3c(CN4CCCCC4)nnc3s2)cn1,70.51%,–
O=C1CNC2(CCCCC2)C(=O)N1,–,-1.267%
